Assay outcomes as filed in PubChem.
A selection: hits, their analogues and other compounds. The true share with any hit is near 6.8%.
Spn MK inh – S. pneumoniae mevalonate kinase inhibition | AID 555 | inhibition, % at 10 µM | 0.48% of 65,000 active | purified MK, PK/LDH-coupled NADH absorbance 340 nm;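 active = ranked among the strongest by inhibition in the single 10 µM screen, a fixed top-ranked set picked for dose follow-up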
Spn PMK inh – inhibitors of Streptococcus pneumoniae phosphomevalonate kinase; purified PMK, PK/LDH-coupled NADH absorbance 340 nm; inhibition, % at 10 µM; 0.49% of 65,000 active; AID 539;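 active = top-ranked compounds by inhibition in the single 10 µM screen, taking a fixed number of the strongest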;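 also: 0% = full reaction with DMSO carrier and 100% = background rate without enzyme reaction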
Spn DPM-DC inh – S. pneumoniae DPM-DC inhibition; AID 556; calls only at 10 µM; purified DPM-DC, PK/LDH coupled NADH fluorescence; 0.49% of 65,000 active;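 active = the 320 compounds with the highest percent inhibition in the single-dose primary screen, excluding strongly autofluorescent ones, cut at about 32% in these data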;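 also: kinetic rate of NADH fluorescence loss reporting ADP formed by the decarboxylase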
Fluor 339 460 – intrinsic fluorescence of library compounds, ex339/em460 – biochemical, MLSMR library, data from DPM-DC assay, artefact control, profiling panel; compound autofluorescence, ex339/em460 nm, NADH buffer; stronger effect = higher value; 1 = no-compound wells, NADH background; fluorescence fold increase at 10 µM; 5.5% of 65,000 active; AID 709;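 active = at 10 µM, mean starting fluorescence two-fold or more over control wells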;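 also: signal is the first read of a kinetic run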
NADH coupling – inhibition of NAD/NADH coupling enzymes, library profiling; coupled PK/LDH NADH assays, four targets; AID 774; 0.02% of 65,000 active; IC50, µM (titrated, usually from 10 µM), for inactives: top-dose inhibition;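 active = single-dose screening hits from any of four coupled enzyme assays that gave an IC50 when retested across doses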;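 also: the DPM-DC format reads NADH fluorescence rather than 340 nm absorbance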
Abs 340nm – compounds absorbing at 340 nm; AID 708; 65,000 tested, under 10 active; compound absorbance at 340 nm, fold over control; fold change at 10 µM;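 active = at 10 µM dose, initial 340 nm absorbance at least 2 fold that of control wells; inactive = change under 2 fold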;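 also: initial absorbance extrapolated from kinetic A340 decline of NADH oxidation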
* marks the source's active call; other numbers are inactive results; i = inactive; nt = no result shown; + = active, no number.

SMILES	Spn MK inh	Spn PMK inh	Spn DPM-DC inh	Fluor 339 460	NADH coupling	Abs 340nm
CCOC(=O)c1c(NC(=O)c2nn(CC)cc2Br)c(C#N)cn1-c1ccccc1	2	4	i	1.1	11%	0.99
N=c1c(C(=O)NCC2CCCO2)cc2c(=O)n3ccccc3nc2n1Cc1cccnc1 (centres undefined)	0	5	nt	3.7*	3%	0.98
CCc1cc2c3c(c(=O)oc2cc1O)CCCC3	1	0	nt	2.2*	1%	1.2
O=c1c2ccccc2nnn1CSc1nnc(-c2cccs2)n1Cc1ccccc1	76*	10	i	1	31%	1
O=C(NCc1ccco1)Nc1ccc2nsnc2c1	5	0	nt	2.4*	4%	1
CC1OC(Nc2cccc3ccccc23)C(O)C(O)C1O (centres undefined)	13	2	nt	2.1*	8%	1
O=C1CCc2cc(S(=O)(=O)NCCC(=O)N3CCN(c4cccc(Cl)c4)CC3)ccc2N1	12	10	i	1.2	7%	0.99
O=C(COc1ccc(Cl)cc1Cl)Nc1ccccn1	0	0	i	1.1	0%	1.1
CC(C)(C)N1C(=O)Cc2c1nc(N)c1c(N)nc(N3CCCCC3CO)c(C#N)c21 (centres undefined)	0	15	nt	4.8*	8%	1
O=C(NC1CCCCC1)N(CCN1CCCC1)Cc1cc2cc3c(cc2[nH]c1=O)OCCO3	0	14	+	3.6*	19%	1
CCC(=O)Nc1ccc(-c2nnc(-c3ccccc3)o2)cc1	4	9	nt	2.4*	7%	1
Cc1cc2cc(CNC(=O)Cc3cccs3)ccc2n1C	2	11	i	1.1	4%	1
COc1ccccc1-c1nc(C#N)c(N2CCN(C(c3ccccc3)c3ccccc3)CC2)o1	15	12	nt	3.9*	14%	1.1
CCOC(=O)c1c(NC(C)=O)no[n+]1[O-]	5	10	i	1.1	5%	1
c1ccc(-c2oc3ncnc(NCCCN4CCOCC4)c3c2-c2ccccc2)cc1	10	13	nt	3.8*	12%	1.1
OCCN(Cc1ccccc1)Cc1cccc(F)c1	45*	0	i	1.2	15%	1.1
CC(C)(C)NCc1cccn1-c1sc2c(c1C#N)CCCC2	49*	0	i	1.1	16%	1.1
CCOC(=O)CCc1c(C)c2ccc(O)cc2oc1=O	9	14	nt	3.7*	12%	1.1
COc1ccc(OC)c(C2C3=C(CCCC3=O)Nc3nc4ccccc4n32)c1 (centres undefined)	9	8	i	1.7	7%	1.1
CCOC(=O)Cn1c(CN(Cc2ccccc2)Cc2ccccc2)nc2c1c(=O)n(C)c(=O)n2C	6	9	i	1.1	5%	0.97
Clc1ccc2nc(NC3=NCN(CCN4CCOCC4)CN3)nc(-c3ccccc3)c2c1	14	14	i	2.2*	17%	1
O=C(O)CCCNCc1ccccc1F	5	11	i	1.1	5%	0.98
COc1ccc(-c2nc3ccccc3c(=O)n2CCN2CCOCC2)cc1	6	4	i	1.1	3%	1
COc1ccc(-c2nc(C#N)c(NCCCN3CCOCC3)o2)cc1	4	0	nt	2.1*	2%	1.1
Cc1ccc(S(=O)(=O)c2c(N)n(/N=C/c3ccco3)c3nc4ccccc4nc23)cc1C	3	11	i	3.2*	5%	1.1
SMILES	Spn MK inh	Spn PMK inh	Spn DPM-DC inh	Fluor 339 460	NADH coupling	Abs 340nm
CCc1c(C)nc(N)n2c(SCC(=O)N3CCN(c4ccccc4OC)CC3)nnc12	4	10	i	1.1	5%	0.99
Cc1cc2ccccc2c(=O)[nH]1	0	11	i	1.7	6%	1.1
CC(C)OC(=O)CC1=NC(=O)CS1	15	0	i	1.1	5%	1
Cc1nc(Nc2nc(=O)c3ccccc3n2C)nc2c(C)cccc12	18	7	i	1.8	5%	1
O=S(=O)(NCCC1=CCCCC1)c1cccc(S(=O)(=O)N2CCOCC2)c1	nt	8	i	1.1	4%	0.97
COc1cccc(-c2cn3nc(C)c(C)nc3n2)c1	10	13	i	3.1*	12%	1.1
O=C(Nc1ccc(-c2noc(CCc3ccccc3)n2)cc1)c1ccco1	6	0	i	1.2	2%	1.1
CC1(C)Cc2c(C#N)c(N3CCCC3)nc(-c3ccco3)c2CO1	7	11	nt	2.2*	9%	1.1
NC(=O)C1CCN(S(=O)(=O)c2cccc(S(=O)(=O)N3CCCCC3)c2)CC1	0	12	i	1.1	4%	0.99
CCn1cc(C(=O)NCCc2ccccc2)c(=O)c2cc(F)c(N3CCN(C)CC3)cc21	0	4	i	1.6	4%	1
COCCn1nnnc1C(c1ccc(Cl)cc1)N1CCSCC1 (centres undefined)	9	1	i	1.1	4%	1.1
CCOC(=O)Nc1nnc(CCc2ccccc2)s1	7	9	i	2.6*	8%	1.1
COc1ccc(C(=O)C(CO)Oc2ccccc2OC)cc1OC (centres undefined)	3	9	i	1.1	4%	1.1
N#Cc1c(C(F)(F)F)cc(-c2ccco2)nc1SCc1ccccn1	4	0	nt	2.1*	2%	1
NC(=O)c1cc2ccc(O)cc2oc1=NCc1ccccc1	0	19	nt	4.6*	10%	1
COCc1cc(=O)n2[nH]c(-c3ccccc3)cc2n1	3	2	nt	2.1*	3%	1.1
Cc1onc(-c2ccccc2)c1C(=O)N1CCc2ccccc21	11	1	i	1.1	4%	0.99
CCN(CC)c1nc(C)c2c(c1C#N)CC(C)(C)OC2	0	11	i	1.9	11%	1
COc1cc2nc(NCCN3CCOCC3)n3nc(-c4ccccc4)nc3c2cc1OC	7	14	i	2.9*	11%	1
Cc1c(O)ccc2c3c(c(=O)oc12)CCCC3	9	8	nt	3.9*	9%	1.1
CCn1c(=O)c2cc(S(=O)(=O)NC3CCCCC3)ccc2n(CC)c1=O	2	0	i	1.1	3%	1.1
CCCCn1c(SCC(=O)Nc2cc(NC(=O)c3ccco3)ccc2C)nc2ccccc2c1=O	13	6	i	1.8	10%	1.1
NC(=O)c1nsc(C(=O)N(CC(=O)NCc2ccc3c(c2)OCO3)C2CCCCC2)c1N	6	7	i	2.9*	6%	1.1
COC(=O)c1c(C(=O)OC)n(CCCN)c2ccc(C)cc12	5	0	nt	2.4*	4%	0.99
N#Cc1nc(-c2ccc(Cl)cc2)oc1N1CCCCC1	4	10	nt	2.4*	7%	1.1
CCN1CCc2c(C#N)c(N3CCCCC3)nc(N3CCOCC3)c2C1	11	1	nt	2.3*	6%	1.1
CCOC(=O)Cc1nnc(Nc2cccc(O)c2)c2ccccc12	15	5	i	1	5%	1
